From paper doi:10.1101/2023.07.10.548322

target: alpha-synuclein (aSyn) WT (human, UniProt P37840 1-140); assay: RNA Bind-n-Seq; conditions: ssRNA

| Sequence | binding signal |
| --- | --- |
| AGGGGAGCUGGG | 41.1 enrichment score |
| GGUAGGCUGUGG | 49.1 enrichment score |
| GGGGUGGUGUUG | 46.4 enrichment score |
| GCGGGGGGGCUG | 43.8 enrichment score |
| GGCAGGCUGUGG | 41.1 enrichment score |
| CGUGGGGAGUGG | 41.1 enrichment score |
| AUGGGAGUGGGG | 43.8 enrichment score |
| GUGGGGGGGCAU | 43.8 enrichment score |
| GGCGGGGGGUGA | 43.8 enrichment score |
| GGUGGUUUGUGG | 43.8 enrichment score |
| GGGCAGUGGAGG | 54.6 enrichment score |
| UAGGGGUUGUGG | 43.8 enrichment score |
| GAGGUGGAGGGU | 57.4 enrichment score |
| CGGAGGUGGGUG | 41.1 enrichment score |
| AGGGGGGAGCAG | 49.1 enrichment score |
| GUGGGGAGGAAG | 46.4 enrichment score |
| GGGGGUGGCAGA | 43.8 enrichment score |

| Sequence | binding signal |
| --- | --- |
| GUGUGGGGGCAG | 43.8 enrichment score |
| GGUUGGGAGCGG | 43.8 enrichment score |
| AGUGGGGGGGAG | 43.8 enrichment score |
| GAGGUUGGCGGG | 43.8 enrichment score |
| GGAGGUGGUGCG | 41.1 enrichment score |
| GAGGCGGGAGGG | 43.8 enrichment score |
| AUGGGGUGGGCG | 41.1 enrichment score |
| UGGGUGGGAAGG | 43.8 enrichment score |
| GCGGGAUGGGGG | 43.8 enrichment score |
| UGGGGGUGGAUG | 43.8 enrichment score |
| CGUGGGAGGGGG | 43.8 enrichment score |
| GGAUGGUUGGUG | 54.6 enrichment score |
| UUGGGUGGAGGG | 46.4 enrichment score |
| UGAUGGGGGUGG | 43.8 enrichment score |
| GGGCUGGGAGUG | 41.1 enrichment score |
| AGUGGCGGAGGG | 43.8 enrichment score |
